What all share (design): scale not given: direction of the effect not stated beside the values
Assay [1] concerns the target Protein translocase subunit SecA (Escherichia coli (strain K12)) (UniProt P10408). Put plainly: Assay to Identify E. coli SecA ATPase Inhibitors. Particulars: 30 µM. The assay is classed as functional.
In assay [2] the target is T1, Ubiquitin-activating enzyme e1, putative (Leishmania donovani (strain BPK282A1)) (UniProt E9BSI1).
T1 sequence (whole entry): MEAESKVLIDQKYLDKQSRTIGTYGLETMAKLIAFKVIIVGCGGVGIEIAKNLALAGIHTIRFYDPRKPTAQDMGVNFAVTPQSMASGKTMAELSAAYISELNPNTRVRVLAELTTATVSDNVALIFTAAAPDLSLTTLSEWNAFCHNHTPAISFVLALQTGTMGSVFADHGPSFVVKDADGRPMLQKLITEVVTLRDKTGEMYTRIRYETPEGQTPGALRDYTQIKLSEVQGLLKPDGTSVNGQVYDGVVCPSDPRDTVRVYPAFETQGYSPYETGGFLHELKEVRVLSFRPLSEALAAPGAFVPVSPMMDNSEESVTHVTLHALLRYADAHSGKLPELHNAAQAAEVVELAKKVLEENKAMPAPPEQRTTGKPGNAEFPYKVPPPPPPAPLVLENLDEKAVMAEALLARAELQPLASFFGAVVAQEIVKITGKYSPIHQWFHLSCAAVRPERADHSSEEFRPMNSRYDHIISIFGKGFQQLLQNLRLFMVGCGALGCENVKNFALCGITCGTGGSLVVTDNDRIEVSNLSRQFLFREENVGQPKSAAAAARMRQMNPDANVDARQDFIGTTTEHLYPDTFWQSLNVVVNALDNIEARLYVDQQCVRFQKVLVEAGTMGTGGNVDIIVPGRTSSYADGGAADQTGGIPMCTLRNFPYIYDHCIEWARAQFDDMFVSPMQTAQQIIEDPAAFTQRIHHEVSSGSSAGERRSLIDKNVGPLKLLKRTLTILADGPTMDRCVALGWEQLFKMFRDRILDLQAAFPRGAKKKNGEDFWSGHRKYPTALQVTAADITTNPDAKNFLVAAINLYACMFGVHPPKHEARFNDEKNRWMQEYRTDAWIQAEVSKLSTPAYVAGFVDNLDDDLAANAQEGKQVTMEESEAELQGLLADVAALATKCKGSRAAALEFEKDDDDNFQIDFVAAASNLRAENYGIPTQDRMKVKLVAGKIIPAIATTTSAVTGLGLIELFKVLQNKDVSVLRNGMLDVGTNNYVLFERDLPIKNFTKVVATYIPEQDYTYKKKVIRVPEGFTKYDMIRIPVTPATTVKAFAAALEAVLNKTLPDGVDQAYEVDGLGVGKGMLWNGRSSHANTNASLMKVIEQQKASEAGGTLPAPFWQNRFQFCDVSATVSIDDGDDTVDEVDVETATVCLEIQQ
Put plainly: Leishmania donovani Ubiquitin Activating Enzyme (LdE1). Particulars: 30 µM. The assay is classed as functional.

Assay [3] deals with AMP-activated protein kinase, AMPK (Homo sapiens) (UniProt P54646+O43741+P54619+Q9UGJ0+Q9Y478+Q13131+Q9UGI9). The experiment in a line: AMP-dependent Kinase enzyme assay. An in vitro enzyme assay that detects ADP turnover that is directly proportional to AMPK activity. This uses naive AMPK that is activated during the assay with MK-8722. The assay is classed as functional. Particulars: 30 µM.

Assay [4] deals with Sialic acid-binding Ig-like lectin 9 (Homo sapiens) (UniProt Q9Y336). Put plainly: Hs-Siglec9 ALPHAscreen SOP 20170721. Particulars: 10 µM. In general terms: In Alpha technology, singlet oxygen from a donor bead excites a nearby acceptor bead.
Chain of Sialic acid-binding Ig-like lectin 9 (Homo sapiens) (Q9Y336 whole entry): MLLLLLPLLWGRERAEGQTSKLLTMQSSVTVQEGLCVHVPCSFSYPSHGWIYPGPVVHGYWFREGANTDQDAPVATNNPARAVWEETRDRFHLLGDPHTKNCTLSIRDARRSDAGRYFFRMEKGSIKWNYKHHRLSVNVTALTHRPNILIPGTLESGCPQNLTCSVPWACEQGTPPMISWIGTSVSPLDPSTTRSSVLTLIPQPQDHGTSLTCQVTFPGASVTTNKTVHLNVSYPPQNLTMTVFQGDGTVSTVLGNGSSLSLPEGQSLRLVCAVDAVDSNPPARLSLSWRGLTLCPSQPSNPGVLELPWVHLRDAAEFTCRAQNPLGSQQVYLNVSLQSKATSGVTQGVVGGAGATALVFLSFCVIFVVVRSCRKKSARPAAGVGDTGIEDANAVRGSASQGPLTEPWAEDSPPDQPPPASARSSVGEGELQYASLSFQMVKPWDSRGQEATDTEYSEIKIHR
A further assay deals with Trypanosoma cruzi. Put plainly: Trypanosoma cruzi phosphomannomutase and mannose-1-phosphate guanylyltransferase assay. The assay is classed as functional. Particulars: 10 µM.
Assay [5] addresses T2, Arginase-2, mitochondrial (Homo sapiens) (UniProt P78540).
T2 sequence (whole entry): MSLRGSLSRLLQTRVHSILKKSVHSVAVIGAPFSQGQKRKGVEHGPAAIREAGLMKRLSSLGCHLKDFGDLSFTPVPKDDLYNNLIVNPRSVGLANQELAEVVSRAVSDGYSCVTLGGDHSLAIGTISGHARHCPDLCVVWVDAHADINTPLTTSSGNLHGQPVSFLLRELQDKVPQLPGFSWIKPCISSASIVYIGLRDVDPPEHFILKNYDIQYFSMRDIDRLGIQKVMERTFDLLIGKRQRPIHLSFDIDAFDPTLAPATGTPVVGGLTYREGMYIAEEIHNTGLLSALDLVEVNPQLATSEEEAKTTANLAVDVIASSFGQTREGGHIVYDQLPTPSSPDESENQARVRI
Put plainly: in vitro enzyme assay to detect the production of urea directly proportional to the activity of Arginase II. Further: in the data most compounds retested in dose-response had high values. The assay is classed as functional. Particulars: 33.3 µM.

Assay [6] addresses T3, Proteasome subunit beta (Trypanosoma cruzi) (UniProt O96673).
T3 sequence (whole entry): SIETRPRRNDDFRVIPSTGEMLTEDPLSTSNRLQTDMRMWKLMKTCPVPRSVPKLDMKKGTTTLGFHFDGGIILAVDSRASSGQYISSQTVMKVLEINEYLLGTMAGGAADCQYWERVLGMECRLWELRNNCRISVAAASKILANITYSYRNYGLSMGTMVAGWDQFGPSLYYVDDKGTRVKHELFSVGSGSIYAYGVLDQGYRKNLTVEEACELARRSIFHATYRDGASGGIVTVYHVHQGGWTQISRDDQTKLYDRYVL
The experiment in a line: Trypanosoma cruzi proteasome chymotrypsin-like activity (TcProtChymo) assay. Further: in the data most compounds retested in dose-response had high values. The assay is classed as functional. Particulars: 9.37 µM.

The species entered for a further assay is Homo sapiens. The experiment in a line: To identify inhibition of the IFN signalling (Jak-Stat) pathway via expression of an eGFP reporter gene under the control of an IFN-stimulated response element (ISRE) containing MxA promoter. The assay is classed as functional. As to conditions: 30 µM. (In a reporter assay the amount or activity of a reporter protein is the signal.)

The target of assay [7] is T4, Tyrosyl-tRNA synthetase, putative (Trypanosoma cruzi (strain CL Brener)) (UniProt Q4DSP6).
T4 sequence (whole entry): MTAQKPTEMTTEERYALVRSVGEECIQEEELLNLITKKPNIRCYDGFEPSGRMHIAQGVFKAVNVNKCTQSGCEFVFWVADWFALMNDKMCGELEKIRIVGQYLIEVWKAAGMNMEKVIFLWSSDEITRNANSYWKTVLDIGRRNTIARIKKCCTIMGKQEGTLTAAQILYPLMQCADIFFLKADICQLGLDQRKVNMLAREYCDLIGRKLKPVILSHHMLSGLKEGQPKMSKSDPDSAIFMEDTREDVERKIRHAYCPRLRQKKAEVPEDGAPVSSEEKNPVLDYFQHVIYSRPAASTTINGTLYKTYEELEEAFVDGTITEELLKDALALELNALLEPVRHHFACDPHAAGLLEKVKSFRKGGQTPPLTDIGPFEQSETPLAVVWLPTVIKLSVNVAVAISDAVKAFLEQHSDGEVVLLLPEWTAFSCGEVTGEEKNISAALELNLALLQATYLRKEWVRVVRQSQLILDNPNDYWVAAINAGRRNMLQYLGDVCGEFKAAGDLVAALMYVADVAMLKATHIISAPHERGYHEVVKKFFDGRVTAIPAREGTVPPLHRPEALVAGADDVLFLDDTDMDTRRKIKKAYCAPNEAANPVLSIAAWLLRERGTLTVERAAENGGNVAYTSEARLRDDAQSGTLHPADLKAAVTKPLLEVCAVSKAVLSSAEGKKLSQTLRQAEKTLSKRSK
Put plainly: Trypanosoma cruzi tyrosyl tRNA synthetase (TcYRS) _High Tyrosine SOP. Further: in the data most compounds retested in dose-response had high values. The assay is classed as functional. As to conditions: 30 µM.

Assay [8] has as its target T4, Tyrosyl-tRNA synthetase, putative (Trypanosoma cruzi (strain CL Brener)). Put plainly: Trypanosoma cruzi tyrosyl tRNA synthetase (TcYRS) SOP. The assay is classed as functional. As to conditions: 30 µM.
For assay [9], the target named is Chromo domain-containing protein 1 (Saccharomyces cerevisiae (strain ATCC 204508 / S288c) (Baker's yeast)) (UniProt P32657). The experiment in a line: ScCHD-1 Enzyme Inhibition Assay. Further: in the data most compounds retested in dose-response had high values. The assay is classed as functional. Particulars: 30 µM.
Chain of Chromo domain-containing protein 1 (Saccharomyces cerevisiae (strain ATCC 204508 / S288c) (Baker's yeast)) (P32657 whole entry, the tested form may be a part): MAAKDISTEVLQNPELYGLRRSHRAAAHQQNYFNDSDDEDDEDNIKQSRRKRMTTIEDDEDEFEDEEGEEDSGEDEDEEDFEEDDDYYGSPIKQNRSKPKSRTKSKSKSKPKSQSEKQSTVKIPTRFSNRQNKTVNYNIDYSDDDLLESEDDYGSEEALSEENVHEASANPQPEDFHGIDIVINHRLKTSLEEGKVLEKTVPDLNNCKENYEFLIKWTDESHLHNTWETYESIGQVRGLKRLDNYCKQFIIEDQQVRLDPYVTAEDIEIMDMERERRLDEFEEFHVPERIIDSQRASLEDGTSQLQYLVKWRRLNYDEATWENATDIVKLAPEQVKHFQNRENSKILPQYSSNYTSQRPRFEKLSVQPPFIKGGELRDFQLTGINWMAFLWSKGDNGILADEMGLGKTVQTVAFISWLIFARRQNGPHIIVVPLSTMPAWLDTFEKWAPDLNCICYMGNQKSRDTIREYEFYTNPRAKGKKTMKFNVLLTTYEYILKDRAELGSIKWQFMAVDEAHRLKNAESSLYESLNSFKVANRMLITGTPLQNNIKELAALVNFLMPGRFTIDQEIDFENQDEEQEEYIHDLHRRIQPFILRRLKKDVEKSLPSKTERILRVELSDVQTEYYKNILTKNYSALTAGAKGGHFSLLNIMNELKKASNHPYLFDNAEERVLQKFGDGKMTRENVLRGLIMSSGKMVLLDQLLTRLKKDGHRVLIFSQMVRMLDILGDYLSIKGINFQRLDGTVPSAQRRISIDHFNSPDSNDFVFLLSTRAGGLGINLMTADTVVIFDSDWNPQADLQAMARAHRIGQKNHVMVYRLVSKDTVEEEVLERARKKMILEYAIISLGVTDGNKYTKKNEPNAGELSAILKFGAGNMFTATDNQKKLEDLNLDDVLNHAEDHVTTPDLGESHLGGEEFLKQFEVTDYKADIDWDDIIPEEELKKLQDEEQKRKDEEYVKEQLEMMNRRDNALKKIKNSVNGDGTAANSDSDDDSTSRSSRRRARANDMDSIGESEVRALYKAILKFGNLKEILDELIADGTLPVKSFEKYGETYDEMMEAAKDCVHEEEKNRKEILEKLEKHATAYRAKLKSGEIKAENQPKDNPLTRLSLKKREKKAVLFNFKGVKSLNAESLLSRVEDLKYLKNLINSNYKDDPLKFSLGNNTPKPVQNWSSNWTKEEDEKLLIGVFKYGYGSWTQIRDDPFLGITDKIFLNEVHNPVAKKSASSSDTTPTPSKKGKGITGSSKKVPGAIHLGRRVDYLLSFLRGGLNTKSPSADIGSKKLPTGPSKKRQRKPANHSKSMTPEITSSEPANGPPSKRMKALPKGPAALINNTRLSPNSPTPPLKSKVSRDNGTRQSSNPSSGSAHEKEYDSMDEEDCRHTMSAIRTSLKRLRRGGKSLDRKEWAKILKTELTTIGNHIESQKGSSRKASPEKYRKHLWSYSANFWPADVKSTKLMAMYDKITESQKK

For some of these results: Entries with a potency or affinity are not part of this list.

Chain of Protein translocase subunit SecA (Escherichia coli (strain K12)) (P10408 whole entry): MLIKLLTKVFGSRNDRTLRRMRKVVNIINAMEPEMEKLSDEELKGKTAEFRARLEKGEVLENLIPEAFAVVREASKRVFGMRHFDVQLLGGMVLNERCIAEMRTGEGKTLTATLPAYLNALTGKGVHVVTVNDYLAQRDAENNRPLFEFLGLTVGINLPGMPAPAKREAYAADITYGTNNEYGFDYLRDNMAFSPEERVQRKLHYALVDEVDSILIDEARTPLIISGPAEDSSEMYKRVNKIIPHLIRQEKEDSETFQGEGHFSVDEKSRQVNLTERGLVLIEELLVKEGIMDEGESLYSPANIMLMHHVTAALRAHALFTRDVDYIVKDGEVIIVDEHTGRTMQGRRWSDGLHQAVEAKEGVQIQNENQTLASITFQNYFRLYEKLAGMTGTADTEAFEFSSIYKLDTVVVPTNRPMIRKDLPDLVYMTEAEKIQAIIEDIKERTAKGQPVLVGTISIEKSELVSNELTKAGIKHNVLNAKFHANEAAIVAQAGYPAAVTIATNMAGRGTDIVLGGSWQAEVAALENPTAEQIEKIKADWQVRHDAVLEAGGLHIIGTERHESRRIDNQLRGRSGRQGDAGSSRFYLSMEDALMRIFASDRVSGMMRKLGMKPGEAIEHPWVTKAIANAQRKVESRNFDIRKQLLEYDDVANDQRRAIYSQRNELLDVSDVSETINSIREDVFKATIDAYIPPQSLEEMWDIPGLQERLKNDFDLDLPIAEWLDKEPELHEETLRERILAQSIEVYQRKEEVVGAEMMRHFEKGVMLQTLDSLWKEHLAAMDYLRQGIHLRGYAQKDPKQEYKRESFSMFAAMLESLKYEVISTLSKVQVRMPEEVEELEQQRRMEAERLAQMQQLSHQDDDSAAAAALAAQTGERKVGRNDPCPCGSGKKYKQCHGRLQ

Take `COCCN1CCC(CNC(=O)C2(c3cccc(C)c3)CC2)CC1`: the Percent Effect in assay [1] was -2.68%; in assay [2], 3.8%; in assay [3], 0.953%; in assay [4] it was 1.27%; in the assay on Trypanosoma cruzi, -4.82%; in [5], 2.8%. In addition, the Percent Effect in assay [6] is 0.172%; in the assay listed under Homo sapiens, 7.85%; in assay [7] it was 1.04%; in assay [8], 2.53%; in assay [9], -25%.
Regarding `CC(=O)NC(C)(C)C(=O)Nc1ncc(Cc2ccc(C)c(F)c2)s1`, the Percent Effect is -2.79% in [1]; 13.9% in [2]; 1.18% in assay [3]; 3.12% in assay [4]; 8.51% in the assay with Trypanosoma cruzi; -2.37% in assay [5]. Moreover, the Percent Effect is 13.2% in [6]; 28.2% in the assay filed under Homo sapiens; 5.21% in assay [7]; 17.7% in [8]; -33.1% in assay [9].
For the compound `COc1cccc(CNC(=O)CN2CCCCC2Cn2cccn2)c1` (stereo unspecified), the Percent Effect is -3.05% in [1]; 5.2% in [2]; 2.66% in [3]; 13% in assay [4]; 4.6% in the assay on Trypanosoma cruzi; -0.21% in assay [5]. For the same compound, the Percent Effect in [6] is 2.83%; in the assay listed under Homo sapiens it was -17%; in assay [7], 3.81%; in assay [8] it was 11.8%; in assay [9] it was -17.2%.
Regarding `COc1c(CNCc2cccc(Cn3ccnc3)c2)c(C)nn1C`, the Percent Effect in assay [1] was -5.63%; in assay [2], 21.6%; in assay [3], -15%; in assay [4], 13.9%; in the assay on Trypanosoma cruzi it was 5.38%; in assay [5], -11.2%. Moreover, the Percent Effect in assay [6] is 10.3%; in the assay listed under Homo sapiens, 37.8%; in [7], 4.43%; in [8], 18.5%; in assay [9], -10%.
In the case of `CCc1nc(CN2CCCC(NCc3nnc(C4CC4)o3)C2)no1` (stereo unspecified), the Percent Effect was -2.45% in assay [1]; 18.2% in assay [2]; 3.2% in assay [3]; -12.1% in assay [4]; 1.67% in the assay on Trypanosoma cruzi; -0.632% in assay [5]. In addition, the Percent Effect in [6] was 10.4%; in the assay filed under Homo sapiens, -0.806%; in assay [7], 11.4%; in assay [8], 25.9%; in assay [9], -21.2%.
For `COc1ccc(Br)c(C(=O)N2CCC(c3n[nH]c(C4CC4)n3)CC2)c1`, the Percent Effect is -4.1% in [1]; 16.5% in assay [2]; 1.39% in assay [3]; 2.29% in [4]; 0.513% in the assay with Trypanosoma cruzi; -3.23% in [5]. Moreover, the Percent Effect in [6] is 11.8%; in the assay filed under Homo sapiens, 4.22%; in assay [7] it was 4.17%; in assay [8], 25.3%; in assay [9], -27.6%.
For the compound `O=C(NC1CCN(c2snc3ccccc23)CC1)C1CCC1`, the Percent Effect is -4.68% in [1]; 16.5% in [2]; -3.67% in assay [3]; 3.44% in assay [4]; -1.74% in the assay with Trypanosoma cruzi; -1.07% in assay [5]. Moreover, the Percent Effect in assay [6] was 9.43%; in the assay listed under Homo sapiens, 21.9%; in [7], 4.17%; in assay [8], 20.2%; in assay [9], -33%.
With `c1ccc(CC2CCN(Cc3ccnc(-c4cccnc4)n3)CC2)cc1`, the Percent Effect is 0.966% in assay [1]; -4.05% in assay [2]; 9.39% in assay [3]; 1.78% in assay [4]; 0.198% in the assay on Trypanosoma cruzi; 1.16% in assay [5]. The Percent Effect is -1.56% in assay [6]; 18.1% in the assay filed under Homo sapiens; 4.3% in assay [7]; 6.49% in assay [8]; 7.16% in assay [9].
For the compound `CCn1ncc(CN2CCc3c(nc(-c4cccnc4)[nH]c3=O)C2)c1C`, the Percent Effect is -4.9% in assay [1]; 5.33% in assay [2]; 9.46% in assay [3]; 2.36% in assay [4]; 7.87% in the assay on Trypanosoma cruzi; 0.699% in assay [5]. Moreover, the Percent Effect in assay [6] is 10.3%; in the assay filed under Homo sapiens, 2.75%; in assay [7], 5.32%; in assay [8] it was 11.5%; in [9], -4.43%.
Take `COCCOc1ccc(NC(=O)C2CCCN(C(N)=O)C2)cn1` (stereo unspecified): the Percent Effect in assay [1] was -4.58%; in [2], 7.59%; in assay [3], 0.0742%; in assay [4], 4.56%; with Trypanosoma cruzi, -6.33%; in [5], 1.52%. For the same compound, the Percent Effect in assay [6] is 5.82%; in the assay listed under Homo sapiens it was 22.6%; in assay [7], -0.493%; in assay [8], -1.27%; in assay [9], -5.42%.
For `CC(=O)Nc1nc(C(=O)NC(C)c2ccc(F)cc2)cs1` (stereo unspecified), the Percent Effect in [1] was -2.72%; in [2] it was 15.6%; in assay [3], 16.6%; in [4], -7.49%; in the assay on Trypanosoma cruzi, 6.76%; in assay [5] it was -9.05%. Moreover, the Percent Effect in assay [6] was 11.1%; in the assay filed under Homo sapiens, -15.4%; in [7], 8.57%; in assay [8], 21.2%; in [9] it was -24.3%.

Source of the values: ChEMBL document CHEMBL3988442, “University of Dundee, Small-Polar-MMV Screening Library” (2021).
